Source: PubChem
PriA SSB inh = inhibitors of Klebsiella pneumoniae PriA binding to SSB C-terminal tail | AlphaScreen SSBct-PriA binding, biotinylated peptide | inhibition, % at 33 µM | actives 0.6% (n = 430,000); in the data active = inhibition mostly above about 37%, no sharp cut-off; inactive = mostly below about 20%;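 note: plate controls were negative control peptide for no effect and reference peptide for full effect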
RecA splice inh = Mtb RecA intein splicing inhibition; P9WHJ3; cell-free RecA intein splicing, fluorescence; inhibition, % (concentration not given with the values); actives 0.75% (n = 290,000); in the data active = inhibition above about 30%;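 note: 0% = vehicle wells and 100% = reference inhibitor control wells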
CCHF vOTU inh = blocks the CCHF virus ovarian tumor domain protease; AID 651958; CCHFV vOTU protease, Pep-AMC fluorescence; actives 0.55% (n = 370,000); inhibition, % at 11.5 µM; in the data active = inhibition above about 30%; note: 0% = vehicle wells with enzyme and 100% = no enzyme wells
SARS 3CLpro inh = SARS-CoV 3CLpro protease inhibition | P0C6X7 | recombinant SARS-CoV 3CLpro, quenched FRET peptide cleavage | inhibition, % at 6 µM | actives 0.14% (n = 290,000) | AID 1706; in the data active = inhibition above about 12%
DUSP3 inh = inhibitors of human VHR1 phosphatase (DUSP3) | P51452 | actives 0.52% (n = 290,000) | inhibition, % at 13.3 µM | recombinant VHR phosphatase, pNPP absorbance; in the data active = inhibition above about 50%
The depositor's hits bear a star; x = not tested or not shown; ! = not active in a repeat. A selection: hits, their analogues and other compounds. The true share with any hit is near 1.7%.

SMILES | PriA SSB inh | RecA splice inh | CCHF vOTU inh | SARS 3CLpro inh | DUSP3 inh
COc1cnc(-c2ccccn2)[nH]c1=O | 144*! | -4 | -13 | 1 | -14
NC(=O)[C@@H]1CCCNc2c(I)cc([N+](=O)[O-])cc2C(=O)N[C@@H](Cc2ccccc2)C(=O)N[C@@H](Cc2cnc[nH]2)C(=O)N1 | 41* | 5 | -1 | 4 | 1
NC(=O)CCc1csc(NC(=O)c2ccc(=O)[nH]c2)n1 | 14 | x | x | x | x
CCOC(=O)CN1C(=O)C2(OCCCO2)c2cc(Br)ccc21 | -7 | 0 | -10 | 1 | 59*
CCN(CC)C(=O)CSc1n[nH]c(=O)n1CCc1ccccc1 | -3 | -2 | 20 | -6 | 17
Cc1ccc(CNC(=O)CN2C(=O)NC(C)(c3ccccc3Cl)C2=O)cc1 (centres undefined) | -10 | -2 | -1 | 2 | 53*
COc1ccc(C(=O)N2C(=S)C(c3ccccc3)=NC23CCC(C)CC3)cc1OC (centres undefined) | 37* | x | x | x | x
O=C1C(=C(c2ccccc2)c2ccccc2)Nc2ccccc21 | 42* | 5 | 11 | 5 | 25
COc1cc(/C=C(/C(=O)O)c2ccc(-c3ccccc3)cc2)cc(OC)c1OC | -3 | x | 12 | 11 | 15
COc1ccccc1NC1=C(NC(C)=O)C(=O)c2ccccc2C1=O | -5 | x | 3 | 4 | 3
CCOc1ccc(NC(=O)C23CCC(C)(C(=O)C2)C3(C)C)cc1 (centres undefined) | 10 | x | x | x | x
COc1ccccc1OCC#CCNS(=O)(=O)N(C)C | -3 | x | x | x | x
CCOC(=O)c1c(C)oc2c1c(C=NCCO)c(O)c1ccccc12 | 13 | 46* | 16 | 9 | 25
COc1ccc(S(=O)(=O)N2CCc3ccccc3C2)cc1 | -5 | 1 | -7 | -1 | 51*
CC(C)(C)OC(=O)[C@H](Cc1ccccc1)NC(=O)c1nc[nH]c1C(=O)NCc1ccccc1 | -1 | 1 | 19 | 3 | 18
Cc1csc(NC(=O)c2cccc([N+](=O)[O-])c2C(=O)O)n1 | -14 | -5 | 7 | -3 | 8
O=C(COc1ccc(F)cc1)Nc1ccc2c(c1)CN(C(=O)c1ccccc1)CC2 | -2 | x | x | x | x
COC(C(=O)Nc1ccnn1C1CCN(C(=O)c2ccc(C)cc2)CC1)c1ccccc1 (centres undefined) | 5 | 2 | -6 | -1 | 51*
COc1cc(OC)cc(-c2cc(N)n(S(=O)(=O)c3cccc4nsnc34)n2)c1 | 39* | 0 | -1 | 1 | -9
CCC1=Nc2ccc(Br)cc2C(c2ccccc2)N1CC(=O)OC (centres undefined) | -6 | 2 | 7 | 3 | 27
Cc1ccc(OCCNc2cc(N3CCN(CCO)CC3)ccc2[N+](=O)[O-])cc1C | 55* | -9 | 6 | 1 | 8
O=[N+]([O-])c1ccccc1N=Nc1ccc(O)cc1 | 43* | 1 | 9 | x | x
Cc1cccc(NC(=O)Nc2ccc3c(c2)N(C)C(=O)CS3)n1 | 104* | 0 | 0 | 0 | 34
COc1ccc(C(=O)Nc2cc(C)nn2-c2nc3c(cnn3-c3ccc(C)c(C)c3)c(=O)[nH]2)cc1OC | 91* | x | x | x | x
CC(C)(C)c1ccc(S(=O)(=O)Nc2ccc3c(c2)OCCO3)cc1 | 7 | x | x | x | x
SMILES | PriA SSB inh | RecA splice inh | CCHF vOTU inh | SARS 3CLpro inh | DUSP3 inh
CC(C)Nc1nc(C#N)nc(NC(C)C)n1 | 42* | 5 | 3 | 0 | 8
CCc1cc(=O)[nH]c2nnc(SCC(=O)NCCOC)n12 | 4 | x | x | x | x
Oc1ccc(/C=N/Nc2ccc(C(F)(F)F)cn2)cc1 | x | -3 | 13 | 2 | 10
O=C(Nc1ccc(Cl)cc1)Nc1ccc(Br)cn1 | -8 | 2 | -1 | -2 | 14
COc1ccccc1-n1ccnc1SCC(=O)Nc1ccc2c(c1)OCCO2 | 5 | x | x | x | x
COc1ccc(S(=O)(=O)Nc2ccc3c(c2)CN(C(=O)C(C)C)CC3)cc1 | 1 | x | x | x | x
O=C(C1CC1)N1CCS[C@H](c2ccccc2Cl)CC1 | -12 | x | x | x | x
O=c1[nH]cnc2c1cnn2C1CCS(=O)(=O)C1 (centres undefined) | -14 | x | x | x | x
O=C(NNC(=S)Nc1ccc(Cl)c(Cl)c1)c1ccccn1 | 92* | -15 | -4 | 1 | 22
CN(C)c1ccc(C=C2C=CC=C2)cc1 | 41* | x | -8 | x | x
Cn1ccnc1SCC(=O)Nc1ccc(Oc2ccccc2)cc1 | 40* | 3 | -3 | -2 | 21
NC(=O)CCn1c2ccccc2c2ccccc21 | -2 | x | 7 | 0 | 4
